Neddylation inh = inhibitors of cullin neddylation, primary screen, biochemical, TR-FRET, uHTS, NAE and Ubc12. 0.58% of 360,000 active. AID 651699, 2012. NEDD8-conjugating enzyme Ubc12 (Homo sapiens) + NEDD8-activating enzyme E1 regulatory …. inhibition, % at 25 µM; in the data active = inhibition above about 36%
NadD block = inhibitors of S. aureus NadD, primary screen, biochemical, colorimetric, uHTS; Nicotinate-nucleotide adenylyltransferase NadD (Staphylococcus aureus N315); purified NadD enzyme, colorimetric absorbance read-out; inhibition, % at 20 µM; 0.78% of 360,000 active; AID 602399, 2012; in the data active = inhibition above about 26%
GC-B act = human GC-B receptor activators, primary screen, HEK293 GC-B cells, cGMP TR-FRET, EC30 CNP. activation, % at 10 µM. 0.11% of 370,000 active. AID 1920062, 2024. 0% at EC30 CNP, 100% saturating CNP. Atrial natriuretic peptide receptor 2 (Homo sapiens), P20594;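 active = activation at 10 µM reaching about 35% in either raw or pattern-adjusted values, limit read from the data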
Target sequence (P20594 whole entry, looked up): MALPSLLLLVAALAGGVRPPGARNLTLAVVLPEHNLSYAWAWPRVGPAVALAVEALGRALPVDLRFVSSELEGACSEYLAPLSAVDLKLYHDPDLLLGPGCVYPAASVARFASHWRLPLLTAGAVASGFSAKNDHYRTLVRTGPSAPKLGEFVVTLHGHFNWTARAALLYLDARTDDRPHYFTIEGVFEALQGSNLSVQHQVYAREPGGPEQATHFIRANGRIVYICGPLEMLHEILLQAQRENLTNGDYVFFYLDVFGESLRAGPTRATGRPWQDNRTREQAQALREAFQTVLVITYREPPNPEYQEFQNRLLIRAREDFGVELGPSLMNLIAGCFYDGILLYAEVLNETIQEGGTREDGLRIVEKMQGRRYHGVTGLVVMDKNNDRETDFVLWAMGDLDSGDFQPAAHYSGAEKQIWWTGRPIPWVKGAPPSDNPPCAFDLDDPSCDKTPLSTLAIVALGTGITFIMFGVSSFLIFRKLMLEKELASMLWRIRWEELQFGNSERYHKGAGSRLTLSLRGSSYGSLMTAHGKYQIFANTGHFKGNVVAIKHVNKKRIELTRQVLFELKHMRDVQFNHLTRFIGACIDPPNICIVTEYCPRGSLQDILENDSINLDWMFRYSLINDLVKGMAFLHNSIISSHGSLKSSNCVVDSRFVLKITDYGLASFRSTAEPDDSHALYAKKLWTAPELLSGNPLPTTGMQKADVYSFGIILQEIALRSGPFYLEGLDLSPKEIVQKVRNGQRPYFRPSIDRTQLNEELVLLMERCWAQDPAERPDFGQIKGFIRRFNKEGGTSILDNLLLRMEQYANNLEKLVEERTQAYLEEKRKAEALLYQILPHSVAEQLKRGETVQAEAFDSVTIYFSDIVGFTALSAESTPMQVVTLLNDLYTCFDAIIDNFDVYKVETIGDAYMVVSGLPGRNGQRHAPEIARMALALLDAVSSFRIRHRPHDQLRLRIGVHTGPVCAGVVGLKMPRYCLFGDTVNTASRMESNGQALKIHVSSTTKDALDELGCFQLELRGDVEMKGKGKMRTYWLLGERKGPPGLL
GC-A act = GC-A stimulated cGMP production enhancers – HEK293 GC-A cells, cGMP TR-FRET, EC30 ANP, primary screen. Atrial natriuretic peptide receptor 1 (Homo sapiens), P16066. 0% at EC30 ANP, 100% saturating ANP. activation, % at 10 µM. AID 1671463, 2021. 0.14% of 370,000 active; in the data active = activation above about 40%
NadD conf = inhibitors of S. aureus NadD, confirmation, biochemical, colorimetric, single concentration; purified S. aureus NadD, colorimetric enzyme assay; 13% of 2,000 active; inhibition, % at 20 µM; shares compounds with NadD block; in the data active = inhibition mostly above about 42%, no sharp cut-off; inactive = mostly below about 42%
The depositor's hits bear a star; i = inactive; nt = not tested or not shown. Rows were chosen to be rich in hits. Some 1.5% of all compounds tested hit in one or more screens of this group.

SMILES	Neddylation inh	NadD block	GC-B act	GC-A act	NadD conf
CCOC(=O)C1=C(N)n2c(s/c(=C\c3ccco3)c2=O)=C(C(=O)OC(C)C)C1c1ccco1 (configuration not stated)	10.4	31.9*	-7.3	-8.2	18.1
COc1ccccc1C(=O)NC1CCCCN(Cc2cccc(C(F)(F)F)c2)C1=O (configuration not stated)	nt	nt	1.8	0.8	nt
COc1ccc(/C=N\NS(=O)(=O)c2ccc(Cl)cc2)cc1COc1ccccc1[N+](=O)[O-]	0.0	25.3	-6.6	-4.0	nt
CC1Cc2ccccc2N1C(=O)CSc1nc2cc3c(cc2cc1C#N)OCO3 (configuration not stated)	i	35.1*	-1.6	-4.9	3.2
O=C([C@@H]1C[C@H]1c1ccccc1)N1CC[C@H]2[C@H](CCCN2Cc2cc(F)cc(F)c2)C1	nt	nt	4.0	2.8	nt
Cc1ccccc1CS(=O)(=O)Cc1ccc(C(=O)Nc2cccc(Cl)c2F)o1	nt	nt	10.0	2.1	nt
O=c1[nH]c2cc3c(cc2cc1CN(Cc1ccccc1)Cc1nnnn1Cc1ccco1)OCCO3	8.4	33.1*	6.8	7.1	15.0
COc1ccc2nc3n(c(=O)c2c1)-c1cc2ccccc2cc1C(=O)NC3Cc1ccc(O)cc1 (configuration not stated)	-25.2	17.4	-1.0	-7.0	nt
S=C(NCc1cccc(Cl)c1)OC1CCC12CCC(c1ccccc1)CC2 (configuration not stated)	nt	nt	0.5	-0.9	nt
O=C(Nc1cccc(-c2nc3ccccc3s2)c1)c1cc(-n2cnnc2)ccc1Cl	-57.7	39.6*	nt	nt	0.8
S=C1Nc2ccccc2CS1	-0.8	0.3	4.2	1.1	nt
COc1ccc(Oc2c(OC)cc(NCc3ccc(CN)cc3)c3ncccc23)cc1	17.7	70.1*	4.6	-8.4	65.8*
Cc1cc(-c2n[nH]c(=S)n2N=Cc2ccc(-c3ccccc3)cc2)n[nH]1	nt	nt	-15.1	4.0	nt
CN1CCCCC(NC(=O)c2cccc(C(F)(F)F)c2)C1=O (configuration not stated)	nt	nt	-2.8	1.3	nt
O=C(NC(=S)N1CCN(c2nc(-c3ccccc3)cs2)CC1)c1cncc(Br)c1	-1.0	35.0*	0.9	-1.2	23.2
COc1ccc(Cc2c(C3CCCCC3)nc3c(Cl)cc(C(F)(F)F)cn23)c(C)c1	4.0	31.4*	0.9	-6.2	13.3
CC1(C)CC(=O)C=C(C#CC2CC2)C1	nt	nt	3.5	0.0	nt
COC(=O)[C@]12C[C@H](CC(=O)NCc3cccs3)C(=O)N(Cc3cccc4ccccc34)C1=C[C@H](C(C)C)O[C@@H]2C1CC1	nt	nt	-1.7	-12.5	nt
C=CC[C@H]1c2ccccc2[C@H]2N3N=Cc4ccccc4[C@H]3[C@H](CCCC)C(=O)N2N1C(=O)NCc1ccccc1	nt	nt	-2.1	-2.2	nt
O=C(CSCc1nc2scc(-c3cccs3)c2c(=O)[nH]1)Nc1ccccn1	4.7	0.2	-0.7	-1.1	nt
O=C1NC(Cc2ccc(O)cc2)c2nc3ccc(Br)cc3c(=O)n2-c2cc3ccccc3cc21 (configuration not stated)	-27.5	31.5*	31.1	0.1	3.6
Cc1ccc2[nH]c(=O)c(CN(CCc3ccccc3)C(c3nnnn3Cc3ccco3)C(C)C)cc2c1 (configuration not stated)	-28.2	53.9*	-6.2	-2.7	56.5*
N#Cc1ccccc1Cn1cc(/C=N/Nc2ccc([N+](=O)[O-])cn2)c2ccccc21	-13.4	31.7*	-4.2	-3.8	4.8
O=C(NNC(=O)c1cc(-c2ccc(Br)cc2)nc2ccccc12)c1csc(N2CCOCC2)n1	-21.9	31.2*	-4.3	0.5	30.4
C[C@H](CCC(=O)N(c1ccccc1)c1ccccc1)CC1CCCCC1	nt	nt	3.5	-1.5	nt
CC(C)C[C@H]1COc2cc(Br)ccc2S(=O)(=O)N1Cc1cn(Cc2ccc(C(F)(F)F)cc2)nn1	nt	nt	4.3	-0.4	nt
CN(C)c1nc(NCc2ccccc2)nc(Oc2ccc(=O)[nH]n2)n1	-5.7	0.7	4.7	0.6	nt
COc1ccc(-c2cc(C(=O)Nc3ccc(S(=O)(=O)Nc4onc(C)c4C)cc3)c3ccccc3n2)cc1	29.7	28.8*	-3.2	-1.9	65.7*
NNC(=O)Cn1c(-c2ccccn2)nc2ccccc21	11.6	-1.8	1.9	-0.2	nt

Bioassay records from PubChem.
